Bioassay records from PubChem.
NALP3 yeast inh – inhibitors of NALP3 inflammasome in yeast; Yeast reconstituted NLRP3/ASC/caspase-1, beta-gal luminescence, 24 h; inhibition, % at 10 µM; 330,000 tested, 0.39% active;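 active = inhibition of 50% or more; inactive = inhibition below 50%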
tim10-1 inh – growth inhibitors of tim10-1 mutant yeast | S. cerevisiae tim10-1 ts strain growth, BacTiter-Glo, 24 h | inhibition, % at 20 µM | 330,000 tested, 2.2% active | AID 463190;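 active = inhibition of at least 40%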;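 also: mutant grown at 25 °C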
TIM10 inh – inhibits growth of TIM10 yeast strain; S. cerevisiae TIM10 strain growth, BacTiter-Glo luminescence, 24 h; inhibition, % at 10 µM; 330,000 tested, 1.4% active; AID 463195;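 active = inhibition of 40% or more at the single tested concentration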;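 also: wild-type TIM10 isogenic control strain grown at permissive 25 °C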
tim23-1 inh – tim23-1 yeast growth inhibition | S. cerevisiae tim23-1 growth, BacTiter-Glo luminescence, 24 h | inhibition, % at 20 µM | 330,000 tested, 1.3% active;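 active = growth inhibition of the mutant yeast at or above 50%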;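 also: temperature-sensitive mutant grown at 25 °C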
NALP1 inh – inhibitors of NALP1 inflammasome in yeast; S. cerevisiae NALP1/ASC/caspase-1 growth, X-gal OD620, 72 h; inhibition, % at 10 µM; 280,000 tested, 0.61% active; in the data active = inhibition mostly above about 24%, no sharp cut-off; inactive = mostly below about 32%
PfHsp90 yeast 2 – inhibits growth of yeast expressing Plasmodium falciparum Hsp90. S. cerevisiae expressing PfHsp90, BacTiter-Glo ATP, 48 h; yeast lacking PDR1 and PDR3 efflux regulators. inhibition, % at 9.4 µM. 310,000 tested, 0.32% active. AID 504621;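 active = every replicate shows inhibition above about 80%, whatever the replicate mean, limit read from the data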
tim23-1 conf – confirmation of tim23-1 mutant yeast growth inhibitors. S. cerevisiae tim23-1 growth, BacTiter-Glo luminescence, 24 h. inhibition, % at 20 µM. shares compounds with tim23-1 inh. 4,400 tested, 83% active;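 active = inhibition above about 39% in either of two replicate wells at 20 µM, limit read from the data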;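 also: temperature-sensitive tim23-1 mutant grown at 25 °C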
Large screens that a line does not name were inactive (follow-up assays come after a bar, where shown). Sampled rows, rich in hits. Any-hit rate of the full collection: about 4.1%.

Cc1ccc(/C=N/N=C/c2ccc(C)cc2)cc1	none
O=C(N/N=C\c1ccc(-c2ccccc2[N+](=O)[O-])o1)C1COc2ccccc2O1 (stereo not given)	tim23-1 inh 76 | tim23-1 conf 53
CC1(C)CC(=O)c2cnc(N3CCN(c4ccccc4)CC3)nc2C1	none
COc1ccc(OC)c(NC(=O)C(CC(C)C)NC(=O)C2CCCCC2)c1 (stereo not given)	none (no result: NALP1 inh)
CCOC(=O)c1sc2c(c1C)c(=O)n(CCO)c(=O)n2Cc1ccccc1	none
N#C/C(=C/c1ccc(N2CCOCC2)o1)c1nc2ccccc2[nH]1	tim23-1 inh 57 | tim23-1 conf 66
Cc1ccc2c(c1)/C(=C/c1ccccc1C)C(=O)N2	tim23-1 inh 53 | tim23-1 conf 42
CCCCNC(=O)NS(=O)(=O)c1ccc(NC(=O)C(NC(N)=O)C(C)CC)cc1 (stereo not given)	none (no result: NALP1 inh)
N=C1/C(=C\c2coc3ccccc3c2=O)C(=O)N=C2SC=CN12	tim23-1 inh 65 (no result: NALP1 inh) | tim23-1 conf 71
CCOC(=O)/C(=C/c1ccc(OC(=O)c2ccncc2)cc1)C(C)=O	tim23-1 inh 53 | tim23-1 conf 70
CCC(C)c1ccccc1N=Cc1ccc2c(c1)OCO2 (stereo not given)	none
O=C(c1ccco1)N1CCN(C(=O)N2c3ccccc3Sc3ccccc32)CC1	tim23-1 inh 56 | tim23-1 conf inactive
COc1ccc2c(c1)C(=O)N(c1ccc(C)cc1C)C(=O)C2(C)C	tim23-1 inh 55 | tim23-1 conf 57
CCOC(=O)C1CCN(S(=O)(=O)c2ccc3c(c2)CC(C)N3C(=O)C2CCC2)CC1 (stereo not given)	tim23-1 inh 51 | tim23-1 conf 43
CC1=C(C(=O)OCc2ccccc2)C(c2cccc3ccccc23)NC(=O)N1CCCC(=O)O (stereo not given)	none (no result: NALP1 inh)
Cc1ccc(C)c(NC(=O)CCN2CCC(C)CC2)c1	none
Cc1ccsc1/C=N/N1CCN(Cc2ccccc2)CC1	none
COc1cc(SC)ccc1C(=O)OCC(=O)N1CC(=O)Nc2ccccc21	none (no result: NALP1 inh, PfHsp90 yeast 2)
COc1ccc(CC(=O)NCC(=O)N/N=C/c2sccc2C)cc1	none
CCOC(=O)N1CCN(S(=O)(=O)c2ccc(C(=O)N(CCCN(C)C)c3nc4ccc(Cl)cc4s3)cc2)CC1	none
O=C(NC1CC1)c1ccc(NS(=O)(=O)c2ccc(F)cc2)cc1	none (no result: NALP1 inh)
c1ccc2[nH]c(-c3ccc4c(c3)OCO4)nc2c1	tim23-1 inh 77 (no result: NALP1 inh, PfHsp90 yeast 2) | tim23-1 conf 59
Clc1ccc(CSc2cnnc3ccccc23)cc1Cl	none (no result: NALP3 yeast inh, tim10-1 inh, TIM10 inh, tim23-1 inh, NALP1 inh)
CC(C)Oc1ccc(S(=O)(=O)N2CCOCC2)cc1NC(=O)c1cccc(S(=O)(=O)N2CCCC2)c1	none (no result: NALP3 yeast inh, tim10-1 inh, TIM10 inh, tim23-1 inh, NALP1 inh)
CCOc1ccccc1C(=O)N/N=C/c1coc2ccc(C)cc2c1=O	tim23-1 inh 64 | tim23-1 conf 66
CCN(CC)S(=O)(=O)c1cc(OC)c(C)cc1C	none
C=Cc1cccc(NC(=O)c2ccc(NC(=O)c3ccco3)cc2)c1	tim23-1 inh 51 | tim23-1 conf 38
COc1cc(S(=O)(=O)N2CCN(Cc3cccs3)CC2)ccc1NC(C)=O	none (no result: NALP1 inh)
CC(=O)N/C(=C\c1ccc(C)o1)C(=O)NCc1ccccc1	none
COCCn1c(C)cc(C(=O)COC(=O)c2ccc([N+](=O)[O-])o2)c1C	tim23-1 inh 52 | tim23-1 conf 59
Cc1[nH]n(-c2ccccc2)c(=O)c1C(c1cccc([N+](=O)[O-])c1)c1c(C)[nH]n(-c2ccccc2)c1=O	tim23-1 inh 56 | tim23-1 conf 60
CCC(C(=O)N1CCC(C(N)=O)CC1)n1nc(C)n2c(cc3occc32)c1=O (stereo not given)	none
Cc1cc(N/N=C/c2ccc(O)cc2O)nc(-c2ccccc2O)n1	none (no result: NALP3 yeast inh, tim10-1 inh, TIM10 inh, tim23-1 inh)
Cc1nn(-c2ccc(F)cc2)c(C)c1NS(=O)(=O)c1ccc2ccccc2c1	tim23-1 inh 66 | tim23-1 conf 60
Cc1ccc2[nH]c3c(c2c1)CN(C(=O)CN1CCN(c2cccc(C)c2C)CC1)CC3	tim23-1 inh 60 | tim23-1 conf inactive
COc1ccc2cc(C(=O)N3CCN(c4ccccc4OC)CC3)[nH]c2c1	tim23-1 inh 59 | tim23-1 conf 53
Cc1ccc(S(=O)(=O)NCC(=O)OCCOc2cccc(Cl)c2)cc1	tim23-1 inh 51 (no result: NALP1 inh) | tim23-1 conf 44
O=C1c2cccc3c(Cl)ccc(c23)C(=O)N1O	tim23-1 inh 61 | tim23-1 conf 69
Cc1nc(-c2ccc(F)cc2)c(CC(=O)Nc2ccc(C)c(S(=O)(=O)N3CCOCC3)c2)s1	none
CC(C)C(=O)Nc1ncc(Cc2cccc(Cl)c2)s1	tim23-1 inh 55 | tim23-1 conf 40
CCCCN(C(=O)CSCC(=O)Nc1ccc(OC)cc1)c1c(N)n(CC(C)C)c(=O)[nH]c1=O	none (no result: NALP3 yeast inh, tim10-1 inh, TIM10 inh, tim23-1 inh, NALP1 inh)
O=S(=O)(CCSc1ccccn1)c1nc2ccccc2s1	tim23-1 inh 55 | tim23-1 conf 49
Cc1ccccc1[C@@]1(C)ON(c2ccccc2C(F)(F)F)C1=O	tim23-1 inh 56 (no result: NALP1 inh) | tim23-1 conf 46
O=C1NC(=Nc2ccccc2Cl)S/C1=C\c1cccc([N+](=O)[O-])c1	tim23-1 inh 55, PfHsp90 yeast 2 inconclusive | tim23-1 conf 63
Nc1nc(-c2ccc(-c3ccccc3)cc2)cs1	tim23-1 inh 54 | tim23-1 conf 69
CS(=O)(=O)N1CCCC(C(=O)Nc2cccc(F)c2)C1 (stereo not given)	none
O=C(/C=C/c1ccccc1)c1ccccc1	none
O=C(Nc1ccc(-c2nc3ccccc3[nH]2)cc1)C1CCCO1 (stereo not given)	tim23-1 inh 53 | tim23-1 conf 41
O=C(N/N=C/c1coc2ccccc2c1=O)c1ccc(Cl)cc1	tim23-1 inh 54 | tim23-1 conf 43
O=C(N/N=C/c1ccc2cccnc2c1)c1ccco1	tim23-1 inh 59 | tim23-1 conf 64
COc1ccc2oc(C(=O)CCC(=O)O)c(N)c2c1	none
CC1CCN(C(=O)c2cc(S(=O)(=O)N3CCCCC3)c[nH]2)CC1	none
Cc1cc(C(=O)COC(=O)c2ccc([N+](=O)[O-])o2)c(C)n1CC1CCCO1 (stereo not given)	tim23-1 inh 54 | tim23-1 conf 55
CSc1cccc(Nc2ccc(S(=O)(=O)N3CCOCC3)cc2[N+](=O)[O-])c1	none (no result: NALP1 inh)
N#Cc1nc(-c2cccs2)oc1NCc1ccc(Cl)cc1	tim23-1 inh 51 | tim23-1 conf 55
COc1ccc(/C=C(\NC(=O)c2ccc(C)cc2)C(=O)Nc2ccc(C(=O)O)cc2)cc1	none
Cc1cccc(C)c1OCC(=O)Nc1cccc(NC(=O)c2ccco2)c1	tim23-1 inh 56 | tim23-1 conf 49
CN1c2ccsc2/C(=N/Nc2ccccc2)CS1(=O)=O	tim23-1 inh 53 | tim23-1 conf inactive
Cc1nc(Nc2ccc3c(c2)OCCO3)c2c(C)c(C)sc2n1	tim23-1 inh 55 | tim23-1 conf 49
Fc1cccc(-c2cc3nc4c(c(N5CCC6(CC5)OCCO6)n3n2)CCCC4)c1	tim23-1 inh 52 | tim23-1 conf inactive
O=C(Nc1ccc2c(c1)OCO2)N1CCN(c2ncc(C(F)(F)F)cc2Cl)CC1	none
